# High-throughput results from PubChem.
# Cycloheximide cs – counter-screen hit for Shiga toxin inhibitors, cycloheximide | cell reporter, cycloheximide protein synthesis inhibition counterscreen | max response, % | 12% of 300,000 active | AID 2314; in the data active means max response mostly above about 13%, no sharp cut-off; inactive means mostly below about 14%; further: read at 38.3 µM for the half of the compounds with a filed dose; 0% is about no effect
# Sm TGR inh – S. mansoni TGR enzyme inhibition; purified TGR, DTNB reduction, TNB absorbance 405 nm; Potency, µM (top dose mostly 114 µM), for inactives: at the top dose activity change, negative = inhibition, most hits filed as inhibitors; 3% of 360,000 active; AID 485364; further: potency means the concentration at half of the fitted maximal effect; on the % scale 0 is the no-effect control and ±100 the full control effect; nearly all actives have a fitted effect of over 60% in size
#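 Kinetic colorimetric format: TGR-catalysed, NADPH-driven DTNB reduction monitored via TNB absorbance. Enzyme dispensed at 20 nM; compound exposure 15 min at room temperature before reaction start.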
# Tb PYK inh – inhibitors of Trypanosoma brucei pyruvate kinase. Q57TT1. 0.12% of 410,000 active. TbPYK enzyme, Kinase-Glo Plus ATP luminescence, 45 min. AID 624173. Potency, µM (doses to about 76.8 µM), inactives show at the top dose activity, negative = inhibition, most hits filed as inhibitors; further: potency means the concentration at half of the fitted maximal effect; on the % scale 0 is the no-effect control and ±100 the full control effect; nearly all actives have a fitted effect of over 50% in size
#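 Readout: single end-point luminescence (Kinase-Glo Plus, 10 min). Reaction conditions were TbPYK/substrate plus 130 uM ADP, 45 min at RT, pH 7.2 TEA buffer. No-enzyme wells served as controls, and data were normalized before concentration-response fitting.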
# LmPK inh – LmPK (Leishmania mexicana) enzyme inhibition; Q27686; purified LmPK, Kinase-Glo ATP luminescence, 1 h; Potency, µM (highest dose often 57.5 µM), inactives show at the highest dose activity change, negative = inhibition, hits mostly inhibitors; 0.37% of 290,000 active; further: potency means the concentration at half of the fitted maximal effect; on the % scale 0 is the no-effect control and ±100 the full control effect
# Target sequence (Q27686 whole entry, looked up): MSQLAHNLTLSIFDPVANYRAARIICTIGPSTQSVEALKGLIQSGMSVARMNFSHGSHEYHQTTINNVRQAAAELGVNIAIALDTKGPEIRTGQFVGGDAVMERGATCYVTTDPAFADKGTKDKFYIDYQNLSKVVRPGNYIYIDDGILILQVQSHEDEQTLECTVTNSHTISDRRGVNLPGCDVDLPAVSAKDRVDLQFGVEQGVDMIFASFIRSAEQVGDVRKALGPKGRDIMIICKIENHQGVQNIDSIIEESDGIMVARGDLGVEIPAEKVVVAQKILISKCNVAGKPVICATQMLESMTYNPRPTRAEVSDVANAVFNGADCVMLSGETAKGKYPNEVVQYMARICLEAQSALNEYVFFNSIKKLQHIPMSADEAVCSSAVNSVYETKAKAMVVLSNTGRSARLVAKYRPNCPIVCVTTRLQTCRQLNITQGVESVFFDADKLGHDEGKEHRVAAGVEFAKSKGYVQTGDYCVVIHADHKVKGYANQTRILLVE
#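 ATP generated from ADP (0.1 mM) and PEP (0.5 mM) by 0.1 nM LmPK over 1 h at room temperature (pH 7.2 imidazole buffer) was detected by coupled luciferase luminescence. Values were normalized to uninhibited and no-enzyme wells.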
# FBPA Giardia inh – blocks Giardia fructose-bisphosphate aldolase activity | 0.71% of 290,000 active | Potency, µM (titrated, usually from 59.6 µM), without a hit: at the top dose activity, negative = inhibition, most hits filed as inhibitors | purified Giardia FBPA | AID 2451; further: potency means the concentration at half of the fitted maximal effect; on the % scale 0 is the no-effect control and ±100 the full control effect; nearly all actives have a fitted effect of over 55% in size
#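 Giardia FBPA (40 nM reagent) was preincubated 10 min at RT with compound (up to 57.5 uM final), then substrate plus GAPDH/TPI/NAD/arsenate coupling system with diaphorase/resazurin was added; resorufin fluorescence (525/598 nm) was read after 20 min.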
# Shiga toxin inh – blocks Shiga toxin action in Vero cells. Vero cells, Shiga toxin protein synthesis inhibition reporter. inhibition, % at 38.7 µM. 9.2% of 290,000 active; in the data active means inhibition mostly above about 28%, no sharp cut-off; inactive means mostly below about 43%; further: 0% is about no effect
# Starred values were filed as active, the others as inactive; i = inactive; ? = inconclusive; . = no result shown; [ ] = remark or other dose. The full list was thinned out, with hits kept by preference. Unless noted, the call rests on the fitted dose curve; in most records, active means well fitted curve in the direction sought with a large enough effect; inconclusive means small, poorly fitted or top-dose-only effect, or another doubt; inactive means no such curve, though single readings can be large; an effect the other way counts as inactive or inconclusive.
SMILES,Cycloheximide cs,Sm TGR inh,Tb PYK inh,LmPK inh,FBPA Giardia inh,Shiga toxin inh
Cc1cc(C)nc(/N=C(\N)Nc2ccc(OCc3ccccc3)cc2)n1,-1.2,17.9%,0.9%,0.8%,1.9%,-1.1
Cc1ccc(-c2cc(C(=O)Nc3cc(C)on3)no2)cc1,-2.2,14.5%,3.7%,8.5%,1.9%,25.6
COc1ccc(-c2cnc(C)o2)cc1S(=O)(=O)Nc1ccc(NC(C)=O)cc1,.,8.7%,1.8%,.,.,.
COc1cc2ncc3c(-c4ccc(C)cc4)nn(-c4ccc(F)cc4F)c3c2cc1OC,.,4.5%,-5.7%,.,.,.
O=C1C(C=Nc2ccc(F)cc2)=C(O)c2ccccc21,61.2*,4.2%,-9.8%,?,-0.4%,134.2*
CC(=O)N1CCN(c2ccc(NC(=O)c3ccc([N+](=O)[O-])o3)cc2Cl)CC1,24.7*,?,-2.0%,-2.7%,-6.0%,50.2*
O=C(Nc1nc2n(n1)C(c1ccc(Cl)cc1)C=C(c1ccccc1)N2)c1ccco1 (configuration not stated),.,-9.3%,-10.0%,.,.,.
O=C(NC1CCCCC1)C(c1cccs1)N(C(=O)c1ccco1)c1ccc2c(c1)OCCO2 (configuration not stated),24.3*,?,-5.9%,-9.9%,-29.4%,10.3*
O=C(N/N=C/c1ccc(Cl)c([N+](=O)[O-])c1)c1ccc2c(c1)OCCO2,.,.,0.4%,.,.,.
O=C(NC1(C(F)(F)F)Oc2ccccc2O1)N1CCC2(CC1)OCCO2,-1.6,17.8µM*,-12.1%,7.8%,-3.0%,12.4
Cc1ccccc1NC(=O)CCCSc1nc2ccccc2s1,20.4,-6.7%,-1.1%,3.3%,-8.7%,3.8
CCc1ccc(NS(=O)(=O)c2ccc3[nH]cc(C(=O)NC4CCCC4)c(=O)c3c2)cc1,.,-8.7%,2.7%,.,.,.
O=c1oc2ccc(F)cc2c2c1C1O[C@](c3ccsc3)(Cc3c1ccc1ccccc31)O2,4.9,4.1%[22.9 µM],.,-17.5%[11.5 µM],14.0%[12.9 µM],i
CC(C)(C)c1ccc(C2NC(=O)c3n[nH]c(-c4cccs4)c32)cc1 (configuration not stated),.,3.2%,-5.4%,.,.,.
CC(=O)Nc1cccc(NC(=O)c2cc3ccccc3o2)c1,33.0*,0.5%[11.4 µM],-0.4%,-20.5%,-16.4%,48.9
CCOc1ccccc1NS(=O)(=O)c1c(C)[nH]c(C)c1C(=O)N1CCCCC1,-1.0,9.1%,0.6%,-0.2%,1.7%,26.3
CCCc1nnc(NC(=O)CCC(=O)N2CCN(S(=O)(=O)c3ccc(C)cc3)CC2)s1,21.0,10.3%,-9.6%,4.0%,9.2%,53.0*
Cn1c(-c2sccc2OCc2ccc(Cl)cc2Cl)n[nH]c1=S,2.0,1.2%,3.55µM*,?,2.0%,-18.5
COc1cc(/C=C2/NC(=O)N(Cc3ccccc3F)C2=O)cc(OC)c1O,12.6,14.1µM*,?,5.9%,-24.5%,5.0
CC(=O)Nc1ccc(SCCN2CCN(CC(C)C)CCC2=O)cc1,-5.1,.,.,.,1.3%,-4.6
Cc1ccc(-c2nc(SCCOc3ccccc3C)n3[nH]c(=O)cc3n2)cc1,.,31.5%,6.2%,.,.,.
CN(C)c1ccc(NC(=O)Nc2csc3ccccc23)cc1,44.2*,?,-5.9%,3.0%,?,75.8*
COc1ccc(NC(=S)Nc2ncccc2C)cc1OC,46.4*,-25.1%,-1.5%,-5.3%,?,75.6*
CCOC(=O)c1ccc2c(c1)N(CC(=O)N1CCCC1)C(=O)C(C)(C)O2,-8.4,-0.4%,-7.4%,0.3%,0.0%,-44.3
Cc1c(C#N)c(O)n(C)c(=O)c1N=Nc1ccc(S(N)(=O)=O)cc1,27.1,-2.2%,-3.8%,0.6%,-29.9%,107.7*
COc1ccc(CNc2ncncc2-c2cccc(C#N)c2)c(OC)c1,.,.,.,.,8.9%,.
C=CCOc1cccc(C2C(C(=O)c3ccc(C)o3)=C(O)C(=O)N2CCN(C)C)c1 (configuration not stated),-2.0,35.5µM*,-6.1%,-1.2%,-5.6%,-8.1
CC(C)=CCN1CCN(Cc2cnc(N3CCOCC3)s2)CC1CCO (configuration not stated),57.7*,-29.1%,-4.5%,1.7%,1.8%,97.8*
COc1ccc(-c2nnc(-c3ccccc3O)o2)cc1,44.6*,8.5%,-6.6%,-11.2%,-8.9%,62.8*
CCOc1cc(-c2nc(-c3ccc(-c4ccc(OC)cc4)nc3OC)no2)cc(OCC)c1OCC,.,11.1%,-6.7%,.,.,.
